Lassa entry inh – blocks Lassa virus binding to or entry into cells. Potency, µM (titrated, usually from 37.9 µM), inactives show at the top dose activity change, negative = inhibition, hits mostly inhibitors. Lassa virus pseudotype entry inhibition, cell reporter. hit rate 1.2% among 300,000; calls by dose curve; tested in HEK293 cells; note: potency is the fitted concentration of half-maximal effect; nearly all actives have a fitted effect of over 50% in size
MARV entry inh – inhibitors of Marburg virus binding or cell entry; Marburg virus pseudotyped entry inhibition, cell reporter; Potency, µM (highest dose often 37.8 µM), for inactives: at the top dose activity change, negative = inhibition, most hits filed as inhibitors; hit rate 1.8% among 300,000; AID 540276; calls by dose curve; tested in HEK293 cells; note: potency is the fitted concentration of half-maximal effect
VACV Venus inh – inhibitors of vaccinia virus (Venus reporter) | AID 720580 | Vaccinia virus Venus reporter expression, fluorescence | Potency, µM (top dose mostly 36.5 µM), for inactives: top-dose activity change, negative = inhibition, hits mostly inhibitors | hit rate 0.46% among 330,000; calls by dose curve; tested in A549 cells; note: potency is the fitted concentration of half-maximal effect; nearly all actives have a fitted effect of over 30% in size
FMDV antiviral – blocks foot and mouth disease virus. FMDV antiviral cell-based qHTS. Potency, µM (highest dose often 57.9 µM), for the others: top-dose activity change, negative = inhibition, most hits filed as inhibitors. hit rate 1.2% among 410,000. AID 1159524; calls by dose curve; tested in HEK293T cells; note: read-out not given here; potency is the fitted concentration of half-maximal effect; nearly all actives have a fitted effect of over 45% in size
HCMV inh – inhibitors of human cytomegalovirus; hit rate 4.5% among 410,000; activity change, negative = inhibition, % at 57.5 µM; HFF cells, HCMV-luciferase reporter, 72 h; hits give low values; AID 1259415; in the data active = activity change below about -60%; inconclusive = no clear call, values can overlap the other calls; inactive = above about -39%
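Inhibition of viral replication was scored as loss of reporter luminescence in HFFs infected with HCMV-luciferase (MOI 1 PFU/cell) for 72 h; compounds tested at 2 doses, normalized to buffer and Salinomycin controls.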
Vaccinia mCherry – inhibitors of vaccinia virus infection (mCherry reporter signal); Potency, µM (titrated, usually from 36.5 µM), for the others: at the highest dose activity change, negative = inhibition, usual class: inhibitors; hit rate 0.63% among 310,000; Vaccinia virus mCherry reporter infection, fluorescence; calls by dose curve; tested in A549 cells; note: potency is the fitted concentration of half-maximal effect; nearly all actives have a fitted effect of over 35% in size
Active calls of the source: *; ! = repeats disagree; [ ] = remark or other dose. Sampled rows, rich in hits. Any-hit rate of the full collection: about 6.5%. % is set by controls: 0 for no effect and ±100 for the full control effect.

Results for COc1ccc(C(=O)N2CCN(c3nc4c(OC)cccc4s3)CC2)cc1OC ?
Lassa entry inh: inconclusive; VACV Venus inh: inconclusive; FMDV antiviral: inconclusive; HCMV inh: -84*; Vaccinia mCherry: -6%

What do the screens show for `Cc1ccc([S+](=O)([O-])N[C@@H]2COC(=O)CC=C[C@H](C)COC(=O)N[C@@H](C)C(=O)CC=C[C@H]2C)cc1`?
MARV entry inh: 11%[14.2 µM]

What do the screens show for `COc1ccc(-c2nc3scc(CCNS(=O)(=O)c4ccc(Oc5ccccc5)cc4)n3n2)cc1`?
Lassa entry inh: 14%[46.1 µM]; VACV Venus inh: -21%; FMDV antiviral: 5%; HCMV inh: -28; Vaccinia mCherry: -15%

What do the screens show for `CC1(C)CC(=O)C(N=Nc2cc(C(F)(F)F)ccc2Cl)=C(O)C1`?
FMDV antiviral: -5%; HCMV inh: -62*

Results for CCN(CC)CCCNc1oc(-c2cccc(Cl)c2)nc1C#N ?
Lassa entry inh: -2%; MARV entry inh: 16µM*; FMDV antiviral: -14%; HCMV inh: 8

What do the screens show for `COC(=O)c1cccc(C(=O)NCc2nc(-c3cccc(NC(=O)c4ccoc4C)c3)oc2C)c1`?
VACV Venus inh: -23%; FMDV antiviral: 22µM*; Vaccinia mCherry: -26%

How did CCn1c(C)nc2cc(NC(=O)Nc3cccc(C(C)=O)c3)ccc21 do in these assays?
FMDV antiviral: 28%; HCMV inh: -67*

What do the screens show for `Cc1ccc2[nH]c3c(NCCN4CCOCC4)ncnc3c2c1`?
Lassa entry inh: inconclusive; MARV entry inh: 1%; VACV Venus inh: -26%; FMDV antiviral: 60%; HCMV inh: -23; Vaccinia mCherry: -26%

Results for Cc1cccc(C(=S)N2CCOCC2)n1 ?
FMDV antiviral: -24%; HCMV inh: -11

How did Nc1ccccc1NC(=O)c1ccccc1 do in these assays?
Lassa entry inh: -6%; MARV entry inh: -3%; VACV Venus inh: -22%; FMDV antiviral: 15%; HCMV inh: 45; Vaccinia mCherry: inconclusive

What do the screens show for `CCN(Cc1ccccc1)C(=O)c1cc2c(=O)[nH]c3ccc(C)cc3c2s1`?
MARV entry inh: 9%[46.1 µM]; VACV Venus inh: -25%; FMDV antiviral: -4%; HCMV inh: -24; Vaccinia mCherry: inconclusive

Results for CCOC(=O)c1c(-n2c(C)cc(C=O)c2C)sc2c1CCCC2 ?
Lassa entry inh: 9.2µM*; MARV entry inh: 12µM*; FMDV antiviral: 0%; HCMV inh: -23

What do the screens show for `COc1ccc(Cl)cc1/C=C1/C(=O)ON=C1C`?
Lassa entry inh: inconclusive; MARV entry inh: -7%[46.1 µM]; VACV Venus inh: -4%; FMDV antiviral: 32µM*; HCMV inh: 55; Vaccinia mCherry: -13%

What do the screens show for `COc1cc(C2CC(=O)c3c([nH]c(C(=O)OC4CCCC4)c3C)C2)cc(OC)c1OC` (configuration not stated)?
Lassa entry inh: inconclusive; MARV entry inh: inconclusive; VACV Venus inh: inconclusive; FMDV antiviral: inconclusive; HCMV inh: -98*; Vaccinia mCherry: inconclusive

What do the screens show for `CN1CCCN(c2cc(-c3ccc4ccccc4c3)nc3ccnn23)CC1`?
VACV Venus inh: 43%; FMDV antiviral: 0%; HCMV inh: -91*; Vaccinia mCherry: 8%

Results for Cc1cccc(N2C(S)=C(C#N)C(=O)NC2c2ccco2)c1 (configuration not stated) ?
Lassa entry inh: 9%[46.1 µM]; MARV entry inh: inconclusive; VACV Venus inh: -20%; FMDV antiviral: -4%; HCMV inh: -68*; Vaccinia mCherry: -15%

How did COc1ccc(C(=O)Nc2ccc(NC(=O)c3cccs3)cc2)cc1Cl do in these assays?
Lassa entry inh: 6%; MARV entry inh: 26%; FMDV antiviral: 8%; HCMV inh: -76*

How did CC(=O)c1c(C)oc2ccc(N(C(C)=O)S(=O)(=O)c3ccc(Br)cc3)cc12 do in these assays?
Lassa entry inh: -13%; MARV entry inh: inconclusive; VACV Venus inh: inconclusive; FMDV antiviral: inconclusive; HCMV inh: inconclusive; Vaccinia mCherry: -6%

Results for Cn1c(=O)c(-c2ccccc2)nc2cnc(OCc3ccccc3)nc21 ?
FMDV antiviral: -14%

What do the screens show for `COC(=O)c1ccccc1NC(=S)NC(NC(=O)COc1ccccc1)C(Cl)(Cl)Cl` (configuration not stated)?
Lassa entry inh: -6%; MARV entry inh: inconclusive; VACV Venus inh: -7%; FMDV antiviral: 7%; HCMV inh: -102*; Vaccinia mCherry: -18%

Results for O=C(C1CC1)N1CC(=O)N2[C@@H](CO)[C@H](c3ccc(Br)cc3)[C@@H]2C1 ?
HCMV inh: -17

What do the screens show for `Cc1ccc(OCC(=O)Nc2ccc3nc(SCC(=O)N4CCOCC4)sc3c2)cc1`?
Lassa entry inh: inconclusive; MARV entry inh: -16%[46.1 µM]; VACV Venus inh: -13%; FMDV antiviral: inconclusive; HCMV inh: -29; Vaccinia mCherry: 0%

How did COc1ccc(/C=C/C(=O)NCC2Cc3cccc(-c4nc(C)cnc4C)c3O2)cc1OC (configuration not stated) do in these assays?
VACV Venus inh: -9%; FMDV antiviral: -14%; Vaccinia mCherry: inactive

How did CCC1CN(CC(=O)NCc2cc(C)n(C)n2)Cc2cc(OC)ccc2O1 (configuration not stated) do in these assays?
VACV Venus inh: -3%; FMDV antiviral: 12%; Vaccinia mCherry: -11%

Results for CC(C)c1ccc(/C=C(\C#N)c2nc(-c3ccc(O)cc3)cs2)cc1 ?
Lassa entry inh: 5%[46.1 µM]; VACV Venus inh: inconclusive; FMDV antiviral: -23%; HCMV inh: -87*; Vaccinia mCherry: -23%

Results for COCc1cc(=O)[nH]c(Nc2nc(C)c3cc(OC)ccc3n2)n1 ?
MARV entry inh: -1%

Results for CC(Sc1nc2c([nH]c3ccccc32)c(=O)n1-c1ccccc1)c1ccccc1 (configuration not stated) ?
Lassa entry inh: inconclusive; VACV Venus inh: -21%; FMDV antiviral: -25%; HCMV inh: -83*; Vaccinia mCherry: -15%

How did CCCCN(C)CCCNC(=O)c1cc(Nc2ccc(OC)c(OC)c2)nc2ccccc12 do in these assays?
FMDV antiviral: inconclusive; HCMV inh: 68

Screening data (PubChem BioAssay)
